# PubChem BioAssay (Tox21)
# Active and inactive are the calls of the source. Calls come from the whole dose curve; as a rule, active = well fitted curve in the direction sought with a large enough effect in the repeat runs; inconclusive = weak or mixed curves; inactive = flat fitted curve, though single readings scatter.
# Assay: qHTS assay to test for compound auto fluorescence at 590 nm (red) in HepG2 cells (AID 720674)
# Conditions: HepG2 autofluorescence, red 540/590 nm, 1 h; series mostly up to 91.3 µM; fluorescence, relative to Rose Bengal: at the top concentration
# From the text: U.S. Tox21 Program National Center for Advancing Translational Sciences [NCATS] NIH Chemical Genomics Center [NCGC] U.S. Environmental Protection Agency [EPA] National Institutes of Environmental Health Sciences [NIEHS] National Toxicology Program [NTP] U.S. Food and Drug Administration [FDA] Tox21 Assay Overview: Compound auto fluorescence often interferes with screening of the compound library against various biological targets and signaling pathways. Some of these compounds may have fluorophoric properties. Such properties may interfere with the assay outputs resulting in false positives and/or negatives. To decrease such complications and ensure the compound activities are relevant in terms of biological response, the Tox21 10K compound library was screened for auto fluorescence. From the fluorophores used as reporter signals in our screening assays, the auto fluorescence equivalencies of compounds against three fluorophores have been evaluated: Triamterene, Fluorescein and Rose Bengal sodium for blue, green and red fluorescence, respectively. The fluorescence intensities were measured using Excitation/Emission wavelengths at 405/460nm, 485/535nm and 540/590nm for blue, green and red labels, respectively. This assay includes the red fluorescence data.
# Tox21 Assay Protocol Summary: 2,000 HepG2 cells in 5 uL of culture medium (MEM containing 10% FBS) per well were dispensed into black wall/clear bottom 1536-well plates using a Multidrop Combi Dispenser (ThermoFisher Scientific, Waltham, MA). The assay plates were incubated overnight at 37 C to allow cell attachment to the well bottom, followed by the transfer of 23 nL compound or DMSO vehicle by a pintool work station (Kalypsys , San Diego, CA). After the assay plates were incubated for 1 hr at 37 C and 5% CO2, fluorescence intensities in the assay plates were measured by an Envision (PerkinElmer, Shelton, CT) plate reader using three labels for measuring blue, green and red fluorescence at […] 460, 535 and 590 nm respectively.
# % is set by controls: 0 for no effect and ±100 for the full control effect.
SMILES,"fluorescence, relative to Rose Bengal",outcome
CC(C)(CCl)C(=O)Cl,0.0372% (inactive),–
O=Cc1ccc2c(c1)OCO2,0.0463% (inactive),–
S=C=NCc1ccccc1,0.0478% (inactive),–
C=CC[C@]1(O)CC[C@H]2[C@@H]3CCC4=CC(=O)CCC4=C3C=C[C@@]21C,-0.0419% [at 46 µM] (inactive),–
C(=NC1CCCCC1)=NC1CCCCC1,–,inactive
c1ccoc1,0.194% (inactive),–
O=[Se]=O,-0.086% [at 46 µM] (inactive),–
C=CC(=O)OC(C)(C)C,-0.174% (inactive),–
C=CC(=O)OC,-0.0271% (inactive),–
CC1CC(CC2CCC(N)C(C)C2)CCC1N (stereo not given),-0.0601% [at 95.7 µM] (inactive),–
CC1(C)CCC(Cc2ccc(Cl)cc2)C1(O)Cn1cncn1 (stereo not given),0.0628% (inactive),–
Cl/C=C\C[N+]12CN3CN(CN(C3)C1)C2,-0.068% (inactive),–
ClCCCCBr,0.209% (inactive),–
CCCCCCCCCC(=O)O[C@H]1CC[C@H]2[C@@H]3CCC4=CC(=O)CC[C@@H]4[C@H]3CC[C@]12C,0.685% [at 46 µM] (inactive),–
BrCC(Br)C1CCC(Br)C(Br)C1 (stereo not given),0.0972% (inactive),–
CCOC(=O)C(Cl)C(C)=O (stereo not given),-0.031% [at 95.7 µM] (inactive),–
O=C(O)c1ccccc1C(=O)Nc1cccc2ccccc12,-0.147% (inactive),–
ClCc1ccccc1,0.42% (inactive),–
COP(=S)(Oc1cc(Cl)c(Br)cc1Cl)c1ccccc1 (stereo not given),0.145% (inactive),–
CN(N=O)c1ccc([N+](=O)[O-])cc1,0.148% (inactive),–

SMILES,"fluorescence, relative to Rose Bengal",outcome
O=C1CN=C(c2ccccc2)c2cc(Cl)ccc2N1CC1CC1,–,inactive
N#CCC#N,0.491% (inactive),–
CCCCCCCCOC(=O)c1ccc(C(=O)OCCCCCCCC)c(C(=O)OCCCCCCCC)c1,-0.131% [at 95.7 µM] (inactive),–
CCOP(=S)(OCC)SCSCC,-0.0138% (inactive),–
[CH3][Sn]([CH3])([Cl])[Cl],–,inactive
CCOP(=S)(Oc1ccc([N+](=O)[O-])cc1)c1ccccc1 (stereo not given),0.123% (inactive),–
Nc1ccc(N=Nc2ccc(-c3ccc(N=Nc4c(S(=O)(=O)O)cc5cc(S(=O)(=O)O)c(N=Nc6ccccc6)c(O)c5c4N)cc3)cc2)c(N)c1,0.0224% (inactive),–
CC(C)(C)C(O)C(Oc1ccc(Cl)cc1)n1cncn1 (stereo not given),0.685% (inactive),–
CCOS(C)(=O)=O,-0.152% [at 95.7 µM] (inactive),–
CC(=O)NC1CCSC1=O (stereo not given),–,inactive
BrCCCCBr,-0.0107% (inactive),–
O=C1c2ccccc2C(=O)C1C(=O)C(c1ccccc1)c1ccccc1,0.622% [at 46 µM] (inactive),–
CN(C)c1ccc(N(C)C)cc1,-0.716% (inactive),–
Nc1ccc([N+](=O)[O-])cc1[N+](=O)[O-],0.0702% (inactive),–
O=C(CCl)c1ccc(Cl)cc1Cl,–,inactive
CC(C)=CCOc1c2occc2cc2ccc(=O)oc12,0.0105% [at 46 µM] (inactive),–
O=[N+]([O-])c1ccc(F)c([N+](=O)[O-])c1,–,inactive
C=CCN1CC[C@]23c4c5ccc(O)c4O[C@H]2C(=O)CC[C@@]3(O)[C@H]1C5,–,inactive
COC(N)=O,0.0184% (inactive),–
CC(=O)[C@H]1CC[C@H]2[C@@H]3CC[C@H]4C[C@](C)(O)CC[C@]4(C)[C@H]3CC[C@]12C,-0.0502% [at 46 µM] (inactive),–
